Out of some 31,000 sequences screened, about 1,400 (4.5%) were called active. The sample as a whole holds a higher share of actives than the screen did. Unmarked numbers belong to inactive results.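 Rule for the calls: active = median seed-adjusted z-score above 1 or below -1; inactive = the rest.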

This test in a line: Novel Modifiers of Survival Motor Neuron (SMN) Protein: Gene Identification via Genome-wide siRNA Screen.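 Note: luminescence tracks full-length SMN protein made from the SMN2 reporter.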 Conditions: HEK293T SMN2-luciferase reporter, siRNA knockdown, 72 h; actives lie on both sides. An outline of the steps: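 Genome-wide siRNA screen (10418 genes, 3 siRNAs each, 1 pmol per well) by reverse transfection in HEK293T cells stably carrying an SMN2-luciferase reporter; luminescence after 72 hours, normalized to negative-control siRNA, log10-transformed, MAD-scored.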
(Reporter assays use an easily measured gene product as a stand-in for the process of interest.)
Take GUGAAGAUGUGGUCCUGAATT against PTK2B: the median seed-adjusted z-score was 1.71 (active).

Turning to GCUCGGUGGUUGAUAAUCATT against SLC22A10, the median seed-adjusted z-score was -0.0897.

For the sequence GACUUUCACAGUUCACCGATT against KCTD3, the median seed-adjusted z-score is 0.603.

As for GGUAUUCCUGUUCAACAAATT against ZNF235, the median seed-adjusted z-score was 0.348.

GCUUAGGUCUUGCUCUCAATT against YWHAE: the median seed-adjusted z-score was 1.38 (active).

Turning to CAAUAGUAAAGGGAUAUAATT against MED27, the median seed-adjusted z-score was -1.62 (active).

Regarding GGUGCGGCCCUAUUACUUUTT against RPUSD2, the median seed-adjusted z-score was -0.215.

Consider GCCUGGUUUUGGAUACAAATT against LTA4H, for which the median seed-adjusted z-score is -0.742.

Turning to GGAGAUCGUUCUGCACAGATT against PAEP, the median seed-adjusted z-score was -0.0632.

GGAGAUCUAUUCAAUGGGATT against SRPK1: the median seed-adjusted z-score is 0.37.

Regarding CCGUUGCUCUAUCUUCGUATT against SETBP1, the median seed-adjusted z-score is 0.0232.

Consider GGAUAGCACAUGAUACAGATT against GAN, for which the median seed-adjusted z-score is -1.07 (active).

As for CAGCCCGUUUUGAAGGGUATT against CRIP3, the median seed-adjusted z-score is 1.7 (active).

Consider GAGACAACCUGCAACGACATT against GDI1, for which the median seed-adjusted z-score is 0.198.

Consider CGAGCAUUCUCUCUUGAAATT against MED24, for which the median seed-adjusted z-score was -2.3 (active).

As for CCAGUGCUGUCAGUACGAUTT against LY6G5B, the median seed-adjusted z-score is -1.29 (active).

Turning to GUGUAUUACCUGAGAAUCATT against CYP24A1, the median seed-adjusted z-score was 0.136.

Regarding CAUAGUAGAUCAAAUCUUATT against ZNF284, the median seed-adjusted z-score was 0.21.

As to GAUUCUAGGAUAAGCACUATT against KLK8, the median seed-adjusted z-score was 0.736.

Take GGUGUGAACUGCGAAGUGATT against NOTCH3: the median seed-adjusted z-score is 0.395.

As to UCACGCUCCUGGACCAUUUTT against SLC6A3, the median seed-adjusted z-score is 0.457.

As for GGAUGGCCAUUGAAGGGAUTT against ECHDC2, the median seed-adjusted z-score is -0.0827.

Take CGCCCAUUCUUCAAUGUCATT against SIAH1: the median seed-adjusted z-score was 1.5 (active).

In the case of CGCUCACUGUUCUUCGGCUTT against RAD9A, the median seed-adjusted z-score was -0.0564.

AACCUAUAAUGAGGAUGUATT against ZNRF2: the median seed-adjusted z-score was 0.

On to CCCUUUUCUUUAUCCCUGATT against IL9R, for which the median seed-adjusted z-score is -1.33 (active).

As to GGAAAAUCAUUGUGCUAAUTT against VN2R1P, the median seed-adjusted z-score was -0.25.

As to CCAACAUGCUAAUCACCUATT against MAP3K12, the median seed-adjusted z-score is -0.6.

For GCUCUUCGGGAGAAUCUUUTT against CTNNAL1, the median seed-adjusted z-score was 0.229.

For the sequence GAAGCAGGGUUAAAGCGGATT against PRDM2, the median seed-adjusted z-score is 1.12 (active).

Consider GGACAGACACGUCAGCAAATT against TMEM171, for which the median seed-adjusted z-score is 0.278.

With GAAUGUCAUCCGUAUUUCATT against AKR1C3, the median seed-adjusted z-score was -0.00538.

Consider GCUAAAUGGAGGAGACUAATT against HHEX, for which the median seed-adjusted z-score is -0.428.

With UGCUCUCAGUGGAAGAGGATT against TNFRSF8, the median seed-adjusted z-score was 0.739.

On to GCGAUGAUGUGGAACCUUATT against TBC1D9, for which the median seed-adjusted z-score was -0.0473.

For the sequence GAUGCAUGUUUGUAAAAAUTT against KCNJ6, the median seed-adjusted z-score was -1.6 (active).

Regarding CAGCCUUCAUGAGAUGUUATT against AMPD3, the median seed-adjusted z-score was -0.0865.

For GACUAAUGAACUACUAAAATT against HMMR, the median seed-adjusted z-score was 0.389.

Regarding GCUCCAACCUCGAAGUAGATT against ACVR2B, the median seed-adjusted z-score is 0.824.

For CCAGAUAAAUCUAUAGCAATT against RCOR1, the median seed-adjusted z-score was -1.13 (active).

Take GGUUGGUGAUGUCAAGUAUTT against CDKL2: the median seed-adjusted z-score is -0.293.

With AUAUCAACUUGACCCACCATT against B3GNT7, the median seed-adjusted z-score was -1.05 (active).

Consider UCAUCAAUGCUACUGGUUATT against TM7SF2, for which the median seed-adjusted z-score is -0.674.

On to CACAAGAUAUCAGGAGAAATT against FCRL2, for which the median seed-adjusted z-score was -0.294.

With UCACCACCGUGUCUAAGAATT against MPO, the median seed-adjusted z-score was -0.223.

Consider CAUCGAGGGUCAUACUAUUTT against POLR2A, for which the median seed-adjusted z-score was -3.81 (active).

With GCAAGACCUAUGAAACGAUTT against CADPS, the median seed-adjusted z-score was 0.551.

With GGUUGCUAUAUGUUCCGAATT against MLL, the median seed-adjusted z-score is 0.227.

Take GUGCGGUAGCUACUUGUUUTT against RRAD: the median seed-adjusted z-score was -0.267.

Regarding GAACCUCAGUCAAAUCGAUTT against OXSR1, the median seed-adjusted z-score was -0.0682.

With GGCAGGAAGUCAAACCUAUTT against KLK2, the median seed-adjusted z-score was 0.0716.

GAACUUCUACUUUAACAAATT against HS3ST1: the median seed-adjusted z-score was 1.21 (active).

Regarding ACCUGGUGGUGUCAACUCATT against PTOV1, the median seed-adjusted z-score was 0.115.

Consider CAUCCAUAAUUGGUGUAAATT against KIF20B, for which the median seed-adjusted z-score is 0.

CAAUACGAUUGGGACAUUATT against UXS1: the median seed-adjusted z-score is 0.25.

For the sequence GAAACGAUAUGAAUGUAAATT against ZNF491, the median seed-adjusted z-score is 0.0642.

As for AUAUCGCUGUGAUGCAAAATT against PLA2G12B, the median seed-adjusted z-score is -0.162.

For the sequence AGUACGGACAGAUCUCUGATT against CIRBP, the median seed-adjusted z-score was -0.701.

On to GGAUGAUAUGGGACCAUAATT against PTPRZ1, for which the median seed-adjusted z-score is 1.73 (active).

Take CGAAUCAUUUGGGAAUUGATT against IDH1: the median seed-adjusted z-score is 0.421.

With GCCCAACAAGUGCAUGUUUTT against GLIS1, the median seed-adjusted z-score was 0.838.

For the sequence CUGUUUAGCUUCAUGCAAATT against ARID3C, the median seed-adjusted z-score was -1.32 (active).

With CCAUUGGGCUAUGACCUGATT against ACOT4, the median seed-adjusted z-score is -0.158.

Turning to GCAGAAUUCUCCUACCAAATT against ENTPD3, the median seed-adjusted z-score is -0.28.

Consider CCACCUUCCUUAUCGACAUTT against FZD8, for which the median seed-adjusted z-score was -0.177.

Turning to GGAGAUACCUGGUCUCUUUTT against ADAM21, the median seed-adjusted z-score is 0.

Regarding AGCCUUUAAUCAUUUCUCATT against ZNF85, the median seed-adjusted z-score was -1.01 (active).

With CCGUCAAGGUGUAUUUUGATT against PPIB, the median seed-adjusted z-score was 0.038.

With CGAGAGUUACUUACAAGAATT against RAN, the median seed-adjusted z-score is -3.09 (active).

AGAUCAACCUGCUUCCCGATT against PDK2: the median seed-adjusted z-score is -0.481.

Source of the values: PubChem BioAssay AID1347426 (Functional Genomics Laboratory (NCATS/FGL), 2020).
